# PubChem BioAssay
# Calls of active or inactive are those of the source.
# Assays:
# [1] = binders of probe aFSTL3 on microarray, primary screen, stem cell growth factor project, biochemical, small-molecule microarray, fluorescence 635/667 (AID 1064); settings: higher = more signal;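 further: measures binding of the biotinylated anti-FSTL3 antibody to printed compounds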
# [2] = binders from COS7 lysate, DM2A8 probe, primary screen, torsin A project, cell lysate, small-molecule microarray, fluorescence 635/667 (AID 1065); settings: higher = more signal, COS7 lysate expressing mutant human TOR1A
# [3] = binders of probe aFGF2 on microarray, primary screen, stem cell growth factor project, biochemical, small-molecule microarray, fluorescence 635/667 (AID 1067); settings: higher = more signal;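 further: measures binding of biotinylated aFGF2 protein to printed compounds on slides; z-score merges feature fluorescence and signal-to-noise across triplicate slides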
# [4] = binders of probe aFGF10 on microarray, primary screen, stem cell growth factor project, biochemical, small-molecule microarray, fluorescence 635/667 (AID 1071); settings: higher = more signal;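 further: score merges 667 nm spot intensity and signal to noise from triplicate slides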
# [5] = target: Neurogenic locus notch homolog protein 2 (Homo sapiens) (UniProt Q04721); assay: Notch2 binders on small-molecule microarrays, primary screen, biochemical, small-molecule microarray, 635 nm fluorescence, stem cell growth factors (AID 1073); settings: Notch2 binding, higher = more signal
# Chain of Neurogenic locus notch homolog protein 2 (Homo sapiens) (Q04721 whole entry, looked up, canonical isoform): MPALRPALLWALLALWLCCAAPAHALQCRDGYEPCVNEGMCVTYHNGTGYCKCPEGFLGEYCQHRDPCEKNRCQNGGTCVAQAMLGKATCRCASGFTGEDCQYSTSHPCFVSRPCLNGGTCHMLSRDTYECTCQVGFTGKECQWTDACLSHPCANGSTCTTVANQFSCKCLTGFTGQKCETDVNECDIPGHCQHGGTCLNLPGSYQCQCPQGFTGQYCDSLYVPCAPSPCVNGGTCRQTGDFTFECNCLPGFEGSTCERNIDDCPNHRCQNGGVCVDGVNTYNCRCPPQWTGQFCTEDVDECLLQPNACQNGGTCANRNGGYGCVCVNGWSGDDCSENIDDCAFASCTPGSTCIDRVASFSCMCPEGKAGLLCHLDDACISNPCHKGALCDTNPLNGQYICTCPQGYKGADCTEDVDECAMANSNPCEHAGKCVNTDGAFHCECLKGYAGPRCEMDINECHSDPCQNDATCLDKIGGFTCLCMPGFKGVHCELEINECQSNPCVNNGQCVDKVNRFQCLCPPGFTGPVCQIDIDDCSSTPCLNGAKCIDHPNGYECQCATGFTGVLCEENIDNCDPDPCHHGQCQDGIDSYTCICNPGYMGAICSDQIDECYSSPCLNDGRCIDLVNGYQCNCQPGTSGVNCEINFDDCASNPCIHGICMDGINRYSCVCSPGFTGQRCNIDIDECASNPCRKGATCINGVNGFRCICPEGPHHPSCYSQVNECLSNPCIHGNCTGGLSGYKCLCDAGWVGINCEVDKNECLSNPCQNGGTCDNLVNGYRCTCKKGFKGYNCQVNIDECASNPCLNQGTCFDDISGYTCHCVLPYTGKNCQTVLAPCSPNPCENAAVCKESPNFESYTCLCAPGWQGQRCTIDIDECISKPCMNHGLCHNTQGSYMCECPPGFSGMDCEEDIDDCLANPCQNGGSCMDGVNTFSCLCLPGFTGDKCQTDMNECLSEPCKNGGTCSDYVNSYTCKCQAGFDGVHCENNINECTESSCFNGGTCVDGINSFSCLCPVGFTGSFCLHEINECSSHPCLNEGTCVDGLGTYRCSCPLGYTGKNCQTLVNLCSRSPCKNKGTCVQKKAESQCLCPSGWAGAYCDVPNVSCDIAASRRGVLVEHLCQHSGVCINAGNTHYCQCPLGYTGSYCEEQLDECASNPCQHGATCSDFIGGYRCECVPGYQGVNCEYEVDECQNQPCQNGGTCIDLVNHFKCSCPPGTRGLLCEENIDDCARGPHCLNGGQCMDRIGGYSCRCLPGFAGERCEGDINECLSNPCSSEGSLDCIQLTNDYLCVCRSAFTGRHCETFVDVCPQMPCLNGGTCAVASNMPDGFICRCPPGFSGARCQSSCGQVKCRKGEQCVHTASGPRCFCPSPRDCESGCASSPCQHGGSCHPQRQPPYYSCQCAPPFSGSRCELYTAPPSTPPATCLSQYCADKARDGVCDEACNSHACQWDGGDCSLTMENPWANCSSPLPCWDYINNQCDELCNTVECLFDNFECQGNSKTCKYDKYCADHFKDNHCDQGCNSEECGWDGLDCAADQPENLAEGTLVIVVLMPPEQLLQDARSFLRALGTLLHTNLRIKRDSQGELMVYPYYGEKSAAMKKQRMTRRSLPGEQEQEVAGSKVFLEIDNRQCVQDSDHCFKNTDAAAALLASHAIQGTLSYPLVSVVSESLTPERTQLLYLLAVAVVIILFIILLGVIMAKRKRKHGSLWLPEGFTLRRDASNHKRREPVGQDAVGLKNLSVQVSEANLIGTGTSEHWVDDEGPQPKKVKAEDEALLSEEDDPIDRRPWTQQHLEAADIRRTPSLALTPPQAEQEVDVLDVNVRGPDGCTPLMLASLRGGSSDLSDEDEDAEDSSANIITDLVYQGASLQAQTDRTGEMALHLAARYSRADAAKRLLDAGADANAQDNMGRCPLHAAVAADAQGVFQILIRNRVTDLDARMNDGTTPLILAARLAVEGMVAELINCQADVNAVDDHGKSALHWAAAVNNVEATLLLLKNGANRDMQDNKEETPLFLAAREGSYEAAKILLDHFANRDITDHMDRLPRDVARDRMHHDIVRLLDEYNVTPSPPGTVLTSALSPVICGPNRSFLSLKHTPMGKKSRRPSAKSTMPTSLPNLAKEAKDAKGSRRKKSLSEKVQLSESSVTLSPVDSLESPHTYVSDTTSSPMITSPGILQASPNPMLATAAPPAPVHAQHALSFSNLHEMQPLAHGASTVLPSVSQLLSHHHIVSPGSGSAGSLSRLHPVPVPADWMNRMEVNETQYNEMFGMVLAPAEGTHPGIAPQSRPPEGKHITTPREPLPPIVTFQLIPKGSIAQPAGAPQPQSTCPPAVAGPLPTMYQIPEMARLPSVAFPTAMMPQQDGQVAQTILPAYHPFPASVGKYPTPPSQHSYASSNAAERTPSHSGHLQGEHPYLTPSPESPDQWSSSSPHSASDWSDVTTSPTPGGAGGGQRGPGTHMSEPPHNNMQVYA
# [6] = target: Pro-neuregulin-1, membrane-bound isoform (Homo sapiens) (UniProt Q02297); assay: NRG1 binders on small-molecule microarrays, primary screen, psychiatric disease protein project, biochemical, small-molecule microarray, fluorescence 635/667 (AID 1075); settings: NRG1 binding, 635 nm fluorescence, higher = more signal;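 further: score combines 667 nm spot fluorescence with signal to noise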
# Chain of Pro-neuregulin-1, membrane-bound isoform (Homo sapiens) (Q02297 whole entry, looked up, the tested form may be a part, canonical isoform): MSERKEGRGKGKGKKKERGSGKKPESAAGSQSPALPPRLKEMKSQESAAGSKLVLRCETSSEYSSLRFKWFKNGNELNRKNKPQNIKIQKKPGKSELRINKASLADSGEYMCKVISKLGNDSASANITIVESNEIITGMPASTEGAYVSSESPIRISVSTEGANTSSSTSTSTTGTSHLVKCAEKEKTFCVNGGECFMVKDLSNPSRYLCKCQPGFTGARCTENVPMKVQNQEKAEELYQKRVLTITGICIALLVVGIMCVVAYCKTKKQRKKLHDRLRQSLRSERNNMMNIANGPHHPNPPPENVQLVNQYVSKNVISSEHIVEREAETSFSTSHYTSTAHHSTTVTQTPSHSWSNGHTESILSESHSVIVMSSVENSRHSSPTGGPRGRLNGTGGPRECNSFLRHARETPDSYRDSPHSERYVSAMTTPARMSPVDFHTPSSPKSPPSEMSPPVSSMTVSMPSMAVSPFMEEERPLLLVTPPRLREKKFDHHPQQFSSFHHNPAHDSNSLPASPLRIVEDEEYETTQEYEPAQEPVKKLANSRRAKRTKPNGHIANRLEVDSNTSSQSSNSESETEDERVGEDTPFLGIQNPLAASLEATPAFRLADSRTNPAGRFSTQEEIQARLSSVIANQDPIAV
# [7] = test system: Neuregulin-1 EGF-like domain; assay: binders of neuregulin-1 EGF-like domain, primary screen, biochemical, small-molecule microarray, 635 nm fluorescence (AID 1081); settings: small-molecule microarray binding, higher = more signal;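 further: binding of the protein to compounds printed on small-molecule microarray slides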
# [8] = FRG1 promoter luciferase signal modulators, primary screen, FRG1 inhibition for FSHD, cell-based, C2C12 myotubes, firefly/Renilla luciferase, luminescence (AID 1084); settings: higher = more signal, called active from +8 up or from −8 down
# [9] = binders of probe aFST on microarray, primary screen, stem cell growth factor project, biochemical, small-molecule microarray, fluorescence 635/667 (AID 1086); settings: higher = more signal;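 further: score merges 667 nm fluorescence with signal-to-noise of each printed compound spot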
# [10] = binders of probe aHhip on microarray, primary screen, stem cell growth factor project, biochemical, small-molecule microarray, fluorescence 635/667 (AID 1087); settings: higher = more signal;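 further: score merges spot fluorescence at 667nm with spot signal to noise ratio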
# [11] = test system: PRMT1 (protein arginine N-methyltransferase 1); assay: PRMT1 binders on small-molecule microarrays, primary screen, biochemical, small-molecule microarray, 635 nm fluorescence (AID 1088); settings: small-molecule microarray binding, higher = more signal;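 further: binding of Prmt1 protein to compounds spotted on small-molecule microarray slides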
# [12] = yeast growth modulation, basal conditions, primary screen, YJM789 clinical isolate, OD600, 24 h (AID 1089);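 further: growth of clinical yeast isolate S. cerevisiae YJM 789 seeded 1000 cells per well; test concentration not given here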; settings: S. cerevisiae YJM789 growth, higher = more signal, called active from +8 up or from −8 down
# [13] = fission yeast growth modulation, primary screen, strain 972, OD600, 24 h, no modulator (AID 1090);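 further: basal condition with compound alone and no growth modifier present; test concentration not given here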; settings: S. pombe 972 growth, higher = more signal, called active from +8 up or from −8 down
# [14] = S. cerevisiae growth modulation with rapamycin, primary screen, strain BY4716, OD600, 96 h (AID 1091); settings: higher = more signal, called active from +8 up or from −8 down; further: test concentration not given here
# [15] = target: Torsin-1A-interacting protein 2 (Homo sapiens) (UniProt Q8NFQ8); assay: LULL1 binders on small-molecule microarray, primary screen, cell lysate, human LULL1 lysate, 635/667 nm fluorescence (AID 1092); settings: hLULL1 lysate binding, 635 nm fluorescence, higher = more signal;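 further: probe is lysate of COS7 cells overexpressing human LULL1; score merges per-feature 667 nm fluorescence with signal-to-noise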
# Chain of Torsin-1A-interacting protein 2 (Homo sapiens) (Q8NFQ8 whole entry, looked up): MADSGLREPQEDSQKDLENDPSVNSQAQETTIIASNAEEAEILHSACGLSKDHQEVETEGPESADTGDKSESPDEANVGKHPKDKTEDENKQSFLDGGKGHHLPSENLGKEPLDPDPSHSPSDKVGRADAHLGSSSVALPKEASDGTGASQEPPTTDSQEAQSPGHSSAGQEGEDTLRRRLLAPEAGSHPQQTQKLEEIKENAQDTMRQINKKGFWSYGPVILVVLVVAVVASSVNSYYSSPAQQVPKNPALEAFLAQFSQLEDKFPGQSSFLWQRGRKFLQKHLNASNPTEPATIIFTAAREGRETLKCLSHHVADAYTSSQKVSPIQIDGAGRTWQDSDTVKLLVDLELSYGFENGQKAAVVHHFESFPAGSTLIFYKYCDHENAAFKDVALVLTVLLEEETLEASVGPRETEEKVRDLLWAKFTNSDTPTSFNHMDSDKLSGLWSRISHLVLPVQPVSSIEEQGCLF
# [16] = E. coli growth modulation, two-sided OD650, primary screen, E. coli filamentation project, strain DRC41, 24 h (AID 1093); settings: OD650, 24 h, higher = more signal, called active from +8 up or from −8 down;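 further: MC1000 strain lacking acrAB efflux and sulA so SOS filamentation is blocked; test concentration not given here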
# [17] = small-molecule microarray binders of probe aLefty2, primary screen, biochemical, biotinylated probe, 635/667 nm fluorescence (AID 1094); settings: higher = more signal;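 further: score merges spot fluorescence near 667 nm with spot signal-to-noise ratio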
# [18] = test system: Noggin (protein binding on small-molecule microarray); assay: Noggin binders on small-molecule microarray, primary screen, biochemical, 635/667 nm fluorescence (AID 1095); settings: 635 nm fluorescence, higher = more signal;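 further: score merges 667 nm feature fluorescence with signal to noise over triplicate slides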
# [19] = target: Neurogenic locus notch homolog protein 3 (Homo sapiens) (UniProt Q9UM47); assay: NOTCH3 binders on small-molecule microarray, primary screen, biochemical, 635/667 nm fluorescence (AID 1096); settings: NOTCH3 binding, 635 nm fluorescence, higher = more signal
# [20] = small-molecule microarray binders of probe aEGFR, primary screen, biochemical, biotinylated probe, 635/667 nm fluorescence (AID 1097); settings: higher = more signal;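 further: probe is a biotinylated anti-EGFR antibody binding compounds printed on slides; score combines fluorescence near 667 nm and signal to noise of each spot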
Structure (SMILES),composite z-score [1],composite z-score [2],composite z-score [3],composite z-score [4],composite z-score [5],composite z-score [6],composite z-score [7],z-score [8],composite z-score [9],composite z-score [10],composite z-score [11],z-score [12],z-score [13],z-score [14],composite z-score [15],z-score [16],composite z-score [17],composite z-score [18],composite z-score [19],composite z-score [20]
O=c1n(-c2ccccc2)c(=O)n2n1CC(COc1ccccc1)=C1[C@@H](CCc3ccccc3)OB(O)C[C@@H]12,-0.62,-0.128,-0.031,0.96,0.893,0.97,0.706,-4.24 (inactive),0.642,0.0524,1.42,0.173 (inactive),-3.03 (inactive),-1.44 (inactive),1.39,1.92 (inactive),-0.133,0.814,1.03,0.0209
CCCNC(=O)[C@@]1(Sc2ccc(C)cc2)CC(=O)N(Cc2cc(C(F)(F)F)cc(C(F)(F)F)c2)[C@@H]1c1ccc(CO)cc1I,0.71,0.273,-0.0775,-0.84,-0.472,1.16,0.242,-1.25 (inactive),0.267,-0.0237,0.491,-5.07 (inactive),-5.46 (inactive),-0.894 (inactive),1.03,3.43 (inactive),0.024,-1.35,-0.168,-0.118
C=CCC(OC(C)=O)[C@@H]1[C@@H](N(Cc2ccc(-c3ccccc3)cc2)C(=O)c2ccc(-c3ccccc3)cc2)c2cc(OCCCO)ccc2N1C(=O)c1ccc(-c2ccccc2)cc1 (stereo not given in full),0.54,0.054,0.032,-0.0598,-0.0106,-0.333,-0.864,-0.0089 (inactive),0.214,-0.146,-0.655,-0.611 (inactive),-0.811 (inactive),0.131 (inactive),0.399,1.99 (inactive),0.0525,-0.846,-0.83,-0.0981
C=CCC(OC(C)=O)[C@@H]1[C@@H](N(Cc2cc3ccccc3o2)C(=O)c2ccc(-c3ccccc3)cc2)c2cc(OCCCO)ccc2N1C(=O)c1ccc(-c2ccccc2)cc1 (stereo not given in full),0.218,-0.352,-0.0985,0.0925,0.11,-0.196,-0.714,-1.24 (inactive),0.105,-0.0994,-0.527,1.13 (inactive),0.0977 (inactive),1.38 (inactive),0.94,1.95 (inactive),0.0711,-0.397,-0.402,-0.0444
O=C(O)[C@H]1C[C@H]2C(=O)N[C@@H](Cc3ccccc3)C(=O)N2[C@H]1c1ccc(O)cc1,1.01,0.419,-0.0943,-0.769,-1.42,0.511,1.24,1.02 (inactive),0.16,-0.136,1.32,-0.261 (inactive),-0.784 (inactive),-0.322 (inactive),2.54,0.906 (inactive),-0.0572,0.108,0.321,0.064
COC(=O)C(CC#Cc1ccc2c(c1)[C@]1(C(=O)N2)[C@H](c2ccccc2OCCO)N2[C@H](c3ccccc3)[C@H](c3ccccc3)OC(=O)[C@H]2[C@@H]1C(=O)N1CCCCCCC1)C(=O)OC,4,2.62,0.984,1.28,1.54,2.17,0.982,0.62 (inactive),3.71,2.52,1.53,0.349 (inactive),0.958 (inactive),1.06 (inactive),4.89,1.83 (inactive),1.93,2.02,1.09,1.44
COc1ccc([Si](C)(C)[C@H]2[C@H](CC(=O)N3Cc4ccccc4C[C@H]3CO)O[C@@]3(C(=O)N(Cc4cccc(N5C(=O)COc6ccccc65)c4)c4ccccc43)[C@@H]2C)cc1,-0.187,0.572,-0.12,0.429,0.659,0.838,1.08,-3.08 (inactive),0.203,0.0873,1.47,-0.41 (inactive),0.349 (inactive),2.29 (inactive),1.89,1.86 (inactive),-0.116,1.56,1.11,-0.0192
O=C1c2ccccc2[C@](Cc2ccccc2I)(C(=O)O)[C@H](c2ccc(CO)cc2)N1Cc1ccccc1Cl,0.668,0.651,-0.0301,0.0635,0.268,0.955,0.819,0.17 (inactive),0.43,-0.0994,1.21,-0.818 (inactive),-1.53 (inactive),-1.19 (inactive),1.82,1.13 (inactive),0.0678,-0.168,0.239,-0.104
COC(=O)C(CC#Cc1ccc2c(c1)[C@]1(C(=O)N2)[C@H](C(N)=O)[C@H]2C(=O)O[C@H](c3ccccc3)[C@H](c3ccccc3)N2[C@@H]1c1ccc(O)cc1)C(=O)OC,-0.343,-0.067,-0.245,-1.28,-0.618,0.205,0.699,-0.117 (inactive),-0.882,0.384,-0.95,0.337 (inactive),-1.04 (inactive),0.484 (inactive),0.0509,1.61 (inactive),-0.117,-1.1,-1.23,-0.442
